This passage reports binding signal results from paper PMC7819943, “Rice protein-binding microarrays: a tool to detect cis-acting elements near promoter regions in rice”.

Over roughly 39,000 sequences, “fluorescence intensity (a.u.)” has its median near 4,300; the highest 2% begin near 39,000. The list comes from a sample in which the highest values are over-represented; it also holds similar and randomly drawn sequences.

The assay concerns the target T1, OsSMF1 (Oryza sativa, UniProt Q6ZLB0 1-436).
T1 sequence: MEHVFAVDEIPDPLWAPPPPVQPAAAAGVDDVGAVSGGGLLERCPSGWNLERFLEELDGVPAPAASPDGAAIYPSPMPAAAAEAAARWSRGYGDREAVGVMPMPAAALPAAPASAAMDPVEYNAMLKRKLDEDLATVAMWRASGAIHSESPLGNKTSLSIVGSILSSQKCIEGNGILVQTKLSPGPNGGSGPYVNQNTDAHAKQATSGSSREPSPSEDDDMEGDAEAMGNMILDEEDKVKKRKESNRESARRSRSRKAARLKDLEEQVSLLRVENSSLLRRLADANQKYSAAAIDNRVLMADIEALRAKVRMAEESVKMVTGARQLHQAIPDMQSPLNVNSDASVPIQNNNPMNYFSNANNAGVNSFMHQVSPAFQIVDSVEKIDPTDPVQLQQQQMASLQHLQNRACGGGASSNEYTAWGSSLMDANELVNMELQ
As to the kind of experiment: protein-binding microarray (RPBM); PBS, 2% BSA, 51.3 ng/ul salmon testes DNA, 50 uM zinc acetate, 200 nM TF, 25 C, 1 h; high values mean tight binding. Particulars: protein: recombinant; tags: N-terminal polyhistidine and DsRed monomer fusion (pET32a); chain copies: 2; label: CyDye5-dUTP incorporated in the synthesized complementary strand; 3' TTTTT single-stranded linker to array surface; dsDNA, one strand shown. The procedure, abridged: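 In PBS with 2% BSA, salmon testes DNA and 50 µM zinc acetate, 200 nM protein was incubated on a custom Agilent array at 25 °C for 1 h and then washed off. The array had been made double-stranded by primer extension with Cy5-dUTP and blocked with 2% BSA. The proteins were transcription factors fused N-terminally to polyhistidine and DsRed, expressed in E. coli BL21-CodonPlus and purified on Ni–NTA. The binding signal is per-feature fluorescence intensity (arbitrary units) from an Axon 4000B scanner.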
Regarding “TTAAATGAATCATTTTGTTCCTATTTCTAAAATAAACTATCGGAGTCACCTAGTGCAG”, the binding signal was 3380 fluorescence intensity (a.u.).

Regarding “TTGAAACGTAACACTTGATATATGTATACATTATCCAACCCGGAGTCACCTAGTGCAG”, the binding signal is 3150 fluorescence intensity (a.u.). The figure for “GATGGGCTTGTGCTGACATCATCTATACGTGCTTTGCTCCCGGAGTCACCTAGTGCAG” is 14500 fluorescence intensity (a.u.); for “GCGCCGCCAGCCGCTACAGGTCAGCGGCAACAGCAGGTTCCGGAGTCACCTAGTGCAG” it is 29200 fluorescence intensity (a.u.); for “ACCACACCTTGTCAAAACTTCAGTAACAGCAGAAGTTACACGGAGTCACCTAGTGCAG” it is 3140 fluorescence intensity (a.u.). “CGGTCGACCCACCGTCTGCCACGTCAGCTTGCCGCCCACCCGGAGTCACCTAGTGCAG”: the binding signal was 22800 fluorescence intensity (a.u.). Then “CTCCTCCTCCGGCCACGTCGACGTCGCACCAACCGCCGCCCGGAGTCACCTAGTGCAG”, with 14700 fluorescence intensity (a.u.); and “TATATTCGTGTCATTTAGATACCATACCACATCCTGCTACCGGAGTCACCTAGTGCAG”, with 3240 fluorescence intensity (a.u.). For “AACAGCTCAATTAATTAATCGCCCACACCGAAGCGCGCACCGGAGTCACCTAGTGCAG”, the binding signal is 39800 fluorescence intensity (a.u.). “TCGTGCTACAGATCTATAGCACACTACTCTTCTCTCTCTTCGGAGTCACCTAGTGCAG”: the binding signal was 3370 fluorescence intensity (a.u.). For the sequence “CCACCAGCCCGGTGGGATCCCGCCACGTCAGCGTGACCCGCGGAGTCACCTAGTGCAG”, the binding signal is 22600 fluorescence intensity (a.u.). Then “ACAAACGAACAAGACATGAAGCCGATGAGTCCAGCAGAGCCGGAGTCACCTAGTGCAG”, with 3170 fluorescence intensity (a.u.); and “AAGCACTCCAAACTGCAACGATTATATCAATAAAATAAAACGGAGTCACCTAGTGCAG”, with 39000 fluorescence intensity (a.u.); and “TTTCTGCGCTACGTGCTCGCCATGTCGTCCTCGTCACAAACGGAGTCACCTAGTGCAG”, with 5120 fluorescence intensity (a.u.). Then “TGATGTTCTTACTGGTGGTGCTGATGACAATACTGAACAGCGGAGTCACCTAGTGCAG”, with 3840 fluorescence intensity (a.u.); and “CGTCTCGCCGGAGCGTTGACGAGGACCTCTCTACTCTTCACGGAGTCACCTAGTGCAG”, with 3680 fluorescence intensity (a.u.); and “GCTGCTCTCTTTCCTCTCTTCTCTCTCTGTTTTCTCTCCTCGGAGTCACCTAGTGCAG”, with 18500 fluorescence intensity (a.u.). The figure for “GGCAACAACGGCCTCCACCGCCATCACTCCGGCACCCTCACGGAGTCACCTAGTGCAG” is 52200 fluorescence intensity (a.u.); for “ATATGGCATACATGAGAATTTAGAGAATTTACCATCAAATCGGAGTCACCTAGTGCAG” it is 45500 fluorescence intensity (a.u.). On to “TTCTTATTGTCTTAGCTACAAACGATCCATACAAACATTGCGGAGTCACCTAGTGCAG”, for which the binding signal was 4240 fluorescence intensity (a.u.). Then “GAAAGTGGACGCGCGCGGTCTGGCGTCACCTGGGCCGAAACGGAGTCACCTAGTGCAG”, with 3320 fluorescence intensity (a.u.). Then “ACCAAATGACATGACTCACTTAGATCCTAATAGGACATCCCGGAGTCACCTAGTGCAG”, with 4400 fluorescence intensity (a.u.). Consider “AGTGCATGCGTGTGCGCCTGCCTGCTTACTTCCATCTCGACGGAGTCACCTAGTGCAG”, for which the binding signal was 7880 fluorescence intensity (a.u.). Then “GAACGACCCGAACTTATGACTCATTTATGGTTTGTTTCTCCGGAGTCACCTAGTGCAG”, with 8680 fluorescence intensity (a.u.). Consider “TCGTCGACTACGTGTTGGTGTTTCATGCCGCCAAGTCGACCGGAGTCACCTAGTGCAG”, for which the binding signal is 5250 fluorescence intensity (a.u.). Then “CACACCTGACACAACACTTACACATCATACCAGAAGAAAACGGAGTCACCTAGTGCAG”, with 3210 fluorescence intensity (a.u.); and “GAGCAGGAGGAGCTGAGCGACTCCGAGTCGGGCGCCGAGTCGGAGTCACCTAGTGCAG”, with 40100 fluorescence intensity (a.u.); and “AACCAACCAACCACGTCGATCGCTCGCAGTCGCCGCCGCGCGGAGTCACCTAGTGCAG”, with 3840 fluorescence intensity (a.u.). Then “TTGTAAGCTCAGCCTAGATAGAGTGAAGATATTTTATTGGCGGAGTCACCTAGTGCAG”, with 49700 fluorescence intensity (a.u.); and “GTGCATAAATTTATTAAAATAGAAAATTAATGCAGTGCCACGGAGTCACCTAGTGCAG”, with 4660 fluorescence intensity (a.u.). The figure for “TAATTAAATTGTCATATCACTTCTTAACTTATTGGACTAACGGAGTCACCTAGTGCAG” is 3220 fluorescence intensity (a.u.). For the sequence “AGTGTCAGTACACACACTAGCTTCTCTCACCGGCTCTCCGCGGAGTCACCTAGTGCAG”, the binding signal is 3210 fluorescence intensity (a.u.). Then “GCCGATCCCCGAGGAGGGCGGCGACGTGGAAGGGGAGGGCCGGAGTCACCTAGTGCAG”, with 4090 fluorescence intensity (a.u.); and “CCGTATACATAGCTAGCTGTCTGTGATGCATGCATGGTCACGGAGTCACCTAGTGCAG”, with 44200 fluorescence intensity (a.u.); and “ACCTCCTCCACCTCCATGGCTCACCACCACGTACAGCAAACGGAGTCACCTAGTGCAG”, with 3360 fluorescence intensity (a.u.). Then “CACCCATCTCCTTGCCGGCCTCTCCACCCCGCCTCTTTCGCGGAGTCACCTAGTGCAG”, with 19000 fluorescence intensity (a.u.); and “TCTTTTGGTTTACAACACTTTGTATGCTAGCATTATTTTGCGGAGTCACCTAGTGCAG”, with 3420 fluorescence intensity (a.u.). As for “TGGCATTGACGTGGCGCTTACGTGGCATTATATCTTGAAACGGAGTCACCTAGTGCAG”, the binding signal was 33400 fluorescence intensity (a.u.).

As to “CTCGCTCGCCTGCCTCCCCACCTCACCAGCTCACCCCACGCGGAGTCACCTAGTGCAG”, the binding signal is 4810 fluorescence intensity (a.u.). For “CCAGCAGCCCCTCTCTCATCCATGGTAGTGCTCTGTCATGCGGAGTCACCTAGTGCAG”, the binding signal was 3400 fluorescence intensity (a.u.). The figure for “TCCCCTTCACCGCAACTTCGGCGAAGTCAAGAAGGAGTAGCGGAGTCACCTAGTGCAG” is 43800 fluorescence intensity (a.u.); for “TGCACTATTCTATATTATATTATGCAAGTTTATTTTACGACGGAGTCACCTAGTGCAG” it is 3260 fluorescence intensity (a.u.).
